Screening data (PubChem BioAssay)
HPGD inh – blocks human HPGD enzyme activity. 150,000 compounds, 4.3% hits. purified HPGD, NADH fluorescence kinetic, PGE2 substrate. AID 894. Potency, µM, for inactives: at the highest dose activity change, negative = inhibition, actives largely listed as inhibitors. P15428; also: potency is read from the fitted curve at half-maximal effect
Target sequence (P15428 whole entry, looked up): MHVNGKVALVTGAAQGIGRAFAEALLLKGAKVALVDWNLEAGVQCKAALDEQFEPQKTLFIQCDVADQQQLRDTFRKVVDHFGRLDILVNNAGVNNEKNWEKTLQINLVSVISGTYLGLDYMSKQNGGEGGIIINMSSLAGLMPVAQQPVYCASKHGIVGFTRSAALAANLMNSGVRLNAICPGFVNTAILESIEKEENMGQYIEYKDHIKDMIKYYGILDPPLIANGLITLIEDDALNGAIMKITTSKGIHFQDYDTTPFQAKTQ
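20 nM HPGD preincubated 15 min at room temperature with compound in 50 mM Tris-HCl pH 8, 0.01% Tween 20. Started with 1 mM NAD+ and 30 uM prostaglandin E2; NADH fluorescence (360/450 nm) read 5 times over 30-s intervals, last minus first.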
ALDH1A1 inh – blocks purified human ALDH1A1 activity; P00352; Purified ALDH1A1, NADH fluorescence, propionaldehyde substrate; Potency, µM (titrated, usually from 75.3 µM), without a hit: at the top dose activity, negative = inhibition, usual class: inhibitors; 220,000 compounds, 7.3% hits; AID 1030;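 also: potency is read from the fitted curve at half-maximal effect; plate controls were no enzyme wells and a reference inhibitor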
LMNA splice mod – LMNA splicing modulation | HeLa LMNA splicing GFP/RFP minigene ratio, 48 h | Potency, µM (highest dose often 46.1 µM), without a hit: at the highest dose ratio change, negative = inhibition, most hits filed as inhibitors | 200,000 compounds, 0.01% hits | AID 1487; active = well fitted inhibition curve with a large enough effect in the signal ratio, with a control signal flat, not every such curve was filed as active; inconclusive = small, poorly fitted or top-dose-only effect, or effect the other way, or a change in a side signal; the % refers to the signal ratio; also: potency is read from the fitted curve at half-maximal effect
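Read-out is the ratio of GFP to DsRed2 object intensity, acquired by 488 nm laser-scanning cytometry on HeLa lamin A-EGFP minigene reporter cells. Compound incubation 48 hrs at 37 °C in Opti-MEM with 2% FBS; DMSO 0.5% final.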
12-hLO inh – blocks human 12-lipoxygenase activity; P18054; purified 12-hLO, xylenol orange hydroperoxide absorbance; Potency, µM (titrated, usually from 57.1 µM), inactives show at the highest dose activity change, negative = inhibition, usual class: inhibitors; 150,000 compounds, 0.12% hits; AID 1452; active = well fitted inhibition curve with a large enough effect; inconclusive = small, poorly fitted or top-dose-only effect; also: potency is read from the fitted curve at half-maximal effect; nearly all actives have a fitted effect of over 55% in size
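Hydroperoxide output read as Fe(III)-xylenol orange absorbance, 573-to-405 nm ratio, after 30 min reaction with 40 uM arachidonic acid. Enzyme: 150 nM purified human 12hLO, 15 min compound preincubation; 25 mM Hepes pH 7.0, room temperature.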
PNC inhibitor – inhibitors of perinucleolar compartment assembly; PC3M PTB-GFP, PNC prevalence imaging, 16 h; hits give low values; activity change (PNC), negative = inhibition, % at 10 µM; 140,000 compounds, 3.1% hits; AID 2417;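 active = readout at or below -70, meaning at least 70% loss of cells showing the perinucleolar compartment, a nuclear body marking cancer cells; inconclusive = readout between -30 and a set limit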;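 also: plate controls were DMSO wells for no effect and camptothecin positive control wells for full effect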
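Compounds are pinned in duplicate onto adhered PC3M cells stably expressing GFP-tagged PTB and incubated 16 h at 37 C. Cells are then fixed, nuclei stained with Hoechst, and PNC-positive cells counted.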
Starred values were filed as active, the others as inactive; ? = inconclusive; . = no result given; [ ] = dose if it differs, or a comment. Rows were chosen to be rich in hits. Some 10% of all compounds tested hit in one or more screens of this group. Unless noted, calls follow the shape of the dose curve; as a rule, active = well fitted inhibition curve with a large enough effect (not every such curve was filed as active); inconclusive = small, poorly fitted or top-dose-only effect, or another doubt; inactive = no such curve, though single readings can be large or run the other way. Unless noted, % is scaled to controls: 0 for no effect and ±100 for the full control effect.

SMILES	HPGD inh	ALDH1A1 inh	LMNA splice mod	12-hLO inh	PNC inhibitor
CCOc1cccc(C(=O)NC(=S)Nc2cccc(C)c2)c1	-9%	8.9µM*	?	?	-30
O=C(Nc1ccc(OCC(=O)N2CCC(Cc3ccccc3)CC2)cc1)c1ccco1	-17%	10µM*	-15%	0%	?
CC(=O)N1C(=O)/C(=C2\SC(=S)N(c3c(C)n(C)n(-c4ccccc4)c3=O)C2=O)c2ccccc21	-4%	10µM*	-12%	-4%	-18
COc1ccc(S(=O)(=O)N2CCc3ccccc32)cc1C(=O)OCc1c(C)noc1C	-18%	3.2µM*	?	-6%	?
O=C(c1ccc(CNS(=O)(=O)c2cccc(C(F)(F)F)c2)cc1)N1CCOCC1	14µM*	?	4%	-1%	23
Cc1ccc(Cl)cc1NC(c1ccc(F)cc1)c1nnc(-c2ccccc2)o1 (stereo not drawn)	.	.	-2%[46 µM]	.	.
C#C[C@@]1(O)CCC2C3CCc4cc(O)ccc4C3CC[C@@]21C (stereo partly drawn)	-2%	14%	.	-5%	.
CN(C)CCCN1c2ccccc2Sc2ccc3ccccc3c21	-7%	-2%[13.5 µM]	.	5%[11.4 µM]	.
O=C(NCC(c1ccc2c(c1)OCO2)N1CCOCC1)c1ccc(F)cc1 (stereo not drawn)	.	.	-4%[46 µM]	.	.
COc1ccccc1OCCC(=O)OCC(=O)c1[nH]c(C)c(C(C)=O)c1C	.	25µM*	-17%[46 µM]	.	.
Cc1cc2n(n1)SC(Nc1cc(Cl)ccc1Cl)N2 (stereo not drawn)	-19%	3.5µM*	-4%	?	-100*
CCc1ccc2c(c1)C(O)(CC(=O)c1cccs1)C(=O)N2 (stereo not drawn)	.	4%	?	.	.
COc1ccc(-n2c(SCC(=O)NCc3ccccc3)nc3n[nH]c(C)c3c2=N)cc1	.	.	7%[46 µM]	.	.
CCCCSc1nnc2c(n1)OC(C(=O)c1ccccc1)Nc1ccccc1-2 (stereo not drawn)	-17%	20µM*	5%	-18%	18
O=S(=O)(c1ccccc1)n1ccc2ccccc21	?	?	?	-29%	-7
CC(C)C12CC[C@@]3(CC[C@H]4[C@@](C)(CCC[C@]4(C)C(=O)O)[C@@H]3C1)[C@@H](CN)C2	-4%	?	.	0%[11.4 µM]	.
CCOC(=O)c1c(NC(=O)Cn2nnc3ccccc32)sc2c1CCC(C)C2 (stereo not drawn)	-26%	-2%	?	-9%	?
COc1ccc(-c2cn3cccnc3n2)cc1NC(=O)COc1ccccc1	.	.	-17%[46 µM]	.	.
CCCCOc1ccc(C(=O)Nc2ccncc2)cc1	-1%	-6%	?	5%	-118*
O=C(NNC(=O)C1CC2CCC1C2)c1sc2ccccc2c1Cl (stereo not drawn)	-10%	25µM*	?	-5%	-17
O=C(O)[C@@H]1[C@@H]2C[C@H]([C@@H](Br)[C@H]2N2C(=O)CCC2=O)[C@@H]1C(=O)O	-7%	-3%[13.5 µM]	.	9%[11.4 µM]	.
CCc1ccc2c(CN3CCc4ccccc43)cc(=O)oc2c1	.	?	-3%	-29%	32
CC(Sc1ccc(S(=O)(=O)N2CCOCC2)cc1[N+](=O)[O-])C(=O)O (stereo not drawn)	-17%	?	-5%	0%	-20
COc1cc(C2C3C(C)N(C)C(=O)N(C)C3N(C)C(=O)N2C)ccc1O (stereo not drawn)	-12%	11%	14%	-1%	-100*
Cc1nn(-c2ccc(S(=O)(=O)O)cc2)c(O)c1N=Nc1ccc(-c2ccc(N=Nc3ccc4c(S(=O)(=O)O)cc(S(=O)(=O)O)c(N)c4c3O)c(O)c2)cc1O.[Cu].[Cu]	0.79µM*	?	.	-21%[11.4 µM]	.
SMILES	HPGD inh	ALDH1A1 inh	LMNA splice mod	12-hLO inh	PNC inhibitor
CC/C(=N/NC(=O)c1ccc(Br)o1)c1ccc(Cl)cc1	-14%	0%	9%	0%	?
COC(=O)Cn1c(C)c(C#N)c2ccccc21	-9%	2%	-7%	29%	?
O=C(OCn1nnc2ccccc2c1=O)C1CCN(S(=O)(=O)c2cccs2)CC1	-8%	4%	-8%	0%	-100*
Cc1cc(-n2c(C)cc(C(=O)CN3C(=O)NC4(CCCC4)C3=O)c2C)no1	0%	3%	-8%	0%	-117*
CCN(CC)S(=O)(=O)c1cc(NC(=O)COC(=O)Cn2cnc3ccccc32)ccc1C	-8%	20µM*	8%	1%	-24
CCOc1ccc(C(=O)NCc2ccco2)cc1	28µM*	?	4%	2%	10
CN(CC(=O)O)CC(=O)O	0%	-1%[13.5 µM]	.	1%[11.4 µM]	.
NS(=O)(=O)c1ccc(CCNS(=O)(=O)c2ccccc2)cc1	.	8.9µM*	.	.	.
CCOC(=O)NC(O)C(=O)c1ccc(F)cc1 (stereo not drawn)	.	22µM*	.	.	.
CCCCC1(C)OC(=O)C(=Cc2ccc(N(C)C)cc2)C(=O)O1 (stereo not drawn)	11µM*	1.1µM*	-3%	2%	82
Cc1ccc(NCCC(=O)c2ccccc2)cc1Cl	.	3.2µM*	-15%[46 µM]	.	.
